# Screens deposited in PubChem by several laboratories.
# ZTA counter = blocks Epstein-Barr virus ZTA, an EBNA-1 counter-screen | ZTA-DNA binding, fluorescence polarization | inhibition, % at 11 µM | hit rate 0.15% among 320,000 | P03206; in the data active = inhibition above about 33%
# aDG glyco act = alpha-DG glycosylation activation; Pro5-aDG cells, alpha-DG glycosylation AlphaScreen (IIH6); 0% Pro5, 100% B10-LARGE cell signal; activation, % at 10 µM; hit rate 0.22% among 360,000; AID 624168;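 active = activation of at least 8% versus controls, or a plate z-score of at least 8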;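 also: Pro5 are CHO cells carrying HIG-tagged alpha-DG that lacks glycosylation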
# EBNA-1 inhibitor = blocks EBNA-1 binding to DNA; hit rate 0.34% among 300,000; EBNA-1 DNA binding, fluorescence polarization; inhibition, % at 14.8 µM; in the data active = inhibition above about 28%
# NCF1 inh = blocks human p47phox regulatory protein of NADPH oxidases | P14598 | p47phox/p22phox peptide binding, fluorescence polarization, 2 h | inhibition, % at 24.7 µM | hit rate 0.53% among 220,000;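 active = inhibition above about 30%, limit read from the data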;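 also: 0% = p47phox with labelled peptide and 100% = labelled peptide alone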
# PG9 binder = PG9 antibody binding by small molecule. TR-FRET gp120-PG9 antibody binding. inhibition, % at 6.7 µM. hit rate 0.43% among 360,000. AID 624416; in the data active = inhibition above about 8.5%
# NR1D1 modulator = modulators of human Rev-erb alpha DNA binding; P20393; Rev-erbα–FITC-DNA binding, fluorescence polarization, 90 min; activity, % at 10 µM; hit rate 0.79% among 370,000; AID 1259318;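 active = activity above about 14%, limit read from the data; passing the limit was not always enough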;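 also: 0% = DMSO wells with 35 nM protein and 100% = DMSO wells with 750 nM protein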
# Target sequence (P20393 whole entry, looked up): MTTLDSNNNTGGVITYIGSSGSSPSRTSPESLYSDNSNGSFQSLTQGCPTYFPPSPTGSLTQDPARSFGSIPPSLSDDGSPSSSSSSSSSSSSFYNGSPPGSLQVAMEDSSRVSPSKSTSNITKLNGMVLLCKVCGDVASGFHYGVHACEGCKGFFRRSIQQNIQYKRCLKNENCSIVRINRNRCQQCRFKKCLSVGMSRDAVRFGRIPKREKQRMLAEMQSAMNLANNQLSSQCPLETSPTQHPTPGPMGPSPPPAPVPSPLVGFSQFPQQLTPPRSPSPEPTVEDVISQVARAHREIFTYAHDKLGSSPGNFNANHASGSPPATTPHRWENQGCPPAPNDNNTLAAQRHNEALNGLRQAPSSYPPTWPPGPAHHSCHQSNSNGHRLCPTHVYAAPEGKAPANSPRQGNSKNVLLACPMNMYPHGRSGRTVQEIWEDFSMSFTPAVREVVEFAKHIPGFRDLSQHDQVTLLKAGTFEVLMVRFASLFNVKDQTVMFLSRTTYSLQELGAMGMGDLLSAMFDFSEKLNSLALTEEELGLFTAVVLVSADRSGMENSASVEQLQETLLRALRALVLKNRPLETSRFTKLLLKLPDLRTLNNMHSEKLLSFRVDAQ
# PG9 bind confirm = confirmation of small molecules binding HIV-1 gp120 antibody PG9; shares compounds with PG9 binder; TR-FRET PG9 antibody binding, biochemical; inhibition, % at 6.7 µM; hit rate 90% among 1,500; AID 651571; in the data active = inhibition above about 9%
# PGV04 counter = counter-screen for PG9 binders: binding control antibody PGV04; shares compounds with PG9 binder; TR-FRET PGV04 antibody-gp120 binding, biochemical; inhibition, % at 6.7 µM; hit rate 95% among 1,500; AID 651604; in the data active = inhibition above about 9.5%
# PG9 binder DR = small molecules binding HIV-1 gp120 antibody PG9; AID 651848; shares compounds with PG9 binder; TR-FRET PG9 antibody-gp120 binding inhibition; IC50, µM; 95 tested, under 10 active; in the data active = IC50 below about 10 µM
# PGV04 DR counter = counter-screen for PG9 binders: binding to control antibody PGV04 | shares compounds with PG9 binder | IC50, µM | hit rate 20% among 95 | TR-FRET binding to control antibody PGV04
# PG126 DR counter = binds control antibody PG126 in PG9 counter-screen; shares compounds with PG9 binder; IC50, µM; TR-FRET binding to antibody PG126, counterscreen; hit rate 20% among 95; AID 651939
# Numbers without * were called inactive; i = inactive; · = not tested or not shown. A selection: hits, their analogues and other compounds. The true share with any hit is near 1.9%. Rule as the data show it, unless noted: active = IC50 below about 9 µM; inactive = the rest.
SMILES,ZTA counter,aDG glyco act,EBNA-1 inhibitor,NCF1 inh,PG9 binder,NR1D1 modulator,PG9 bind confirm,PGV04 counter,others
COC(=O)CCCn1cc(CN2CC=CS2(=O)=O)nn1,·,·,·,·,·,1.7,·,·,
CCOC(=O)N1CCN(c2nc(C(F)(F)F)nc3c(C)cc(C)cc23)CC1,-14.8,0.0,-1.6,-23.1,-1.2,5.1,·,·,
O=C(Nc1ccc(F)cc1)OCc1cn(Cc2cccc(Cl)c2)nn1,·,·,·,·,·,-5.6,·,·,
COc1cccc(NC(=O)CSc2nc3scc(C)c3c(=O)[nH]2)c1,4.2,-0.2,12.1,·,25.7*,7.6,28.9*,43.0*,
CCN(Cc1nc2cc(Cl)ccc2c(=O)[nH]1)C(=O)C1CC(=O)N(c2cccc3ccccc23)C1 (stereo not given),6.4,-0.2,·,·,0.4,-4.5,·,·,
S=c1[nH]ccc2ccccc12,·,0.0,·,·,10.6*,-4.8,4.4,10.8*,
O=C(NCC(c1ccccc1)c1ccccc1)[C@H](Cc1ccccc1)NC1(C(=O)NC2CCCCC2)CCOCC1,·,·,·,·,·,2.4,·,·,
CCCCCCCCN1C(=O)[C@@H](CC(=O)NCc2cccs2)C[C@@]2(C(=O)OC)C1=C[C@H](C(C)C)O[C@@H]2C1CC1,·,·,·,·,·,2.5,·,·,
Cc1cc(C)nc(SCC(=O)Nc2cc(C)on2)n1,-3.6,-0.2,11.4,-13.3,-0.8,-0.7,·,·,
COc1ccc(C(=O)Nc2ccc(S(=O)(=O)N3CCCC3)cc2)c(OC)c1,5.2,-0.4,11.4,-5.8,11.4*,14.8,13.3*,17.2*,
O=C1CCC[C@H]2Cc3nc4cccc(Cl)c4cc3C[C@]23CCCN13,·,·,·,·,·,4.7,·,·,
Cc1cc2n(n1)C(c1cn(-c3ccccc3)nc1C)Nc1c(C)cccc1-2 (stereo not given),-12.4,-0.1,-17.3,-0.5,15.1*,9.7,15.3*,22.1*,
O=C(NC1CCS(=O)(=O)C1)c1c(NC(=O)C2COc3ccccc3O2)sc2c1CCCC2 (stereo not given),-6.4,0.4,3.7,-7.4,0.7,2.7,·,·,
COC(=O)c1ccc2ccn(CC(=O)NC3CCCCC3)c2c1,-11.9,-0.2,-17.3,-11.2,16.1*,7.8,19.6*,31.6*,
COC(=O)Nc1nc(-c2ccccc2)c(C(=O)c2ccccc2)s1,17.9,-0.4,0.5,-12.6,20.1*,19.1,19.4*,19.4*,PG9 binder DR=>67.1;PGV04 DR counter=i;PG126 DR counter=i
CC(C)(C)c1ccc(-c2nnc3n2N=C(c2ccc(Cl)cc2)CS3)cc1,·,·,·,·,·,5.6,·,·,
CCOC(=O)c1cc(NC(=O)c2ccccc2)c(=O)oc1-c1ccccc1,0.9,-0.2,-2.4,-8.7,0.3,8.3,·,·,
Cn1c(/C=C/c2ccc(Br)cc2)nc2ccccc2c1=O,-1.1,0.1,3.7,·,45.5*,14.3,14.9*,28.8*,
S=c1[nH]nc(-c2cccc(Br)c2)o1,1.0,0.1,-10.6,-2.1,27.4*,-6.4,27.6*,39.2*,
COCCCNC(=O)C[C@@H]1C(=O)N2CCCC3=C2[C@@]1(C(=O)OC)CCCC3,·,·,·,·,·,-0.9,·,·,
Cc1ccccc1NC(=O)C1CCN(c2cc(-c3ccccc3)nc3ncnn23)CC1,7.9,1.4,-2.3,-2.2,8.8*,7.1,16.9*,27.0*,
CCn1c(=O)cc(OCC(=O)Nc2nc(C)cs2)c2ccccc21,-7.9,-0.1,3.5,4.0,13.2*,21.5,30.4*,48.6*,
O=C(Cn1c2ccccc2c(=O)c2cc([N+](=O)[O-])ccc21)Nc1ccccc1Cl,6.5,0.0,-15.6,14.9,11.9*,9.5,16.0*,18.2*,
COc1ccc(NC(=O)NC2CCN(S(=O)(=O)c3ccc(F)cc3)CC2)cc1OC,·,·,·,·,·,-4.7,·,·,
O=C(O)Cn1c2c(c3ccccc31)CSc1ccc(Cl)cc1-2,13.6,0.1,-2.3,·,16.6*,9.2,10.2*,13.7*,
